{"source": "PubChem BioAssay (Tox21)", "note": "Results filed as inconclusive are left out. Entries that show only a call come without a potency. Unmarked numbers belong to inactive results. Activity calls are given as the source filed them. The call rests on the fitted dose curve; in most records, active means well fitted cell-killing curve with a large enough effect in the repeat runs; inconclusive means weak or mixed curves, or effect the other way; inactive means flat fitted curve, though single readings scatter. Potency means the concentration at half of the fitted maximal effect."}
{"experiment": "Nuclear factor erythroid 2-related factor 2/antioxidant responsive element (Nrf2/ARE) small molecule agonists: qHTS cell viability counter screen in human keratinocytes (AID 1919968); further: nearly all actives have a fitted effect of over 55% in size", "settings": "KeratinoSens HaCaT ARE cells viability, CellTiter-Fluor, 24 h; series mostly up to 92.4 µM", "description": "U.S. Tox21 Program National Center for Advancing Translational Sciences [NCATS] Division of Preclinical Innovation [DPI] U.S. Environmental Protection Agency [EPA] National Institutes of Environmental Health Sciences [NIEHS] National Toxicology Program [NTP] U.S. Food and Drug Administration [FDA] Tox21 Assay Overview: Oxidative stress has been implicated in the pathogenesis of a variety of diseases ranging from cancer to neurodegeneration. The antioxidant response element (ARE) signaling pathway plays an important role in the amelioration of oxidative stress. The KeratinoSens (Givaudan, Switzerland) is an in vitro test method which quantifies luciferase induction as a measure of activation of Keap1-Nrf2-antioxidationt/electrophile response element (ARE) dependant pathway in HaCaT human keratinocytes stably transfected with a selectable plasmid. The KeratinoSens assay is a cell-based assay with a reporter cell line to detect potential skin sensitizers by their ability to induce the Nrf2/ARE-response. The activation of the report gene under culture conditions can be detected by ONE-Glo Luciferase Assay System (Promega, Madison, WI). This cell line has been used to screen the Tox21 10K compound library to identify agonists that induce oxidative stress. The cytotoxicity of the Tox21 compound library against the KS-ARE cell line was tested in parallel by measuring the cell viability using CellTiter- Fluor assay system (Promega, Madison, WI) in the same wells.\nTox21 Assay Protocol Summary: HaCaT derived cell line KeratinoSens were dispensed at 1,500 cells/5uL/well in 1536-well white wall/solid bottom plates using a Multidrop Combi (ThermoFisher Scientific, Waltham, MA) dispenser. After the assay plates were incubated at 37 C/5% CO2 for 5 h, 23 nL of compounds dissolved in DMSO, positive controls or DMSO only was transferred to the assay plate by a pintool workstation (Kalypsys, San Diego, CA). The plates were incubated at 37 C/5% CO2 for 23 h, followed by addition of 1uL/well of CellTiter-Fluor reagent into the assay plates using a Flying Reagent Dispenser (Aurora Discovery, San Diego, CA) for cell viability readout that measures cytotoxicity. After 1 h incubation at 37 C/5% CO2 the fluorescence intensity was measured using a ViewLux (PerkinElmer, Shelton, CT) plate reader."}
{"smiles": "CC(=O)CC(C)C", "Potency": "inactive"}
{"smiles": "CC(C)(C(=O)c1cccnc1)c1cccnc1", "Potency": "inactive"}
{"smiles": "Cc1nc2n(c(=O)c1CCN1CCC(c3noc4cc(F)ccc34)CC1)CCC[C@H]2O", "activity change, negative = cytotoxicity": "0.553% [at 19 µM]"}
{"smiles": "CCCCCCCC(C)=O", "Potency": "inactive"}
{"smiles": "O=CC(=O)c1ccccc1", "Potency": "inactive"}
{"smiles": "CC1=CC[C@H](C(C)C)C=C1", "Potency": "inactive"}
{"smiles": "CC[C@H](NC(C)C)[C@H](O)c1ccc(O)c2[nH]c(=O)ccc12", "Potency": "inactive"}
{"smiles": "CC1=C(/C=C/C(C)=C/C=C/C(C)=C\\C(=O)O)C(C)(C)CCC1", "Potency": "inactive"}
{"smiles": "CCOC(=O)O[C@H](C)OC(=O)c1ccc2c(c1)cc(C(=O)NC1CCN(C(C)C)CC1)n2Cc1cc(-c2ccc(Cl)s2)on1", "Potency": "11.4 µM (active)"}
{"smiles": "CCC=CC#N", "Potency": "inactive"}
{"smiles": "C=CC(=O)OCCOCC(CC)(COCCOC(=O)C=C)COCCOC(=O)C=C", "Potency": "31.9 µM (active)"}
{"smiles": "CCCCCCCCCCCCCCC1CO1", "note": "(stereo not given)", "Potency": "inactive"}
{"smiles": "CCCCOCCOC(=O)CCCCCCCCC(=O)OCCOCCCC", "Potency": "inactive"}
{"smiles": "CC(C)(O)C(=O)c1ccccc1", "Potency": "inactive"}
{"smiles": "Cc1c(C)c([N+](=O)[O-])c(C(C)(C)C)c([N+](=O)[O-])c1C", "Potency": "inactive"}
{"smiles": "CCc1nccnc1CC", "activity change, negative = cytotoxicity": "5.52% [at 19 µM]"}
{"smiles": "CC/C(=C\\C(=N/O)C(N)=O)C(C)[N+](=O)[O-]", "note": "(stereo not given)", "Potency": "inactive"}
{"smiles": "CC(C)COC(=O)c1ccccc1", "Potency": "inactive"}
{"smiles": "O=c1[nH]cnc2nc[nH]c12", "Potency": "inactive"}
{"smiles": "CCCCCCCCCC=O", "Potency": "inactive"}
{"smiles": "CCCc1nn(C)c2c(=O)[nH]c(-c3cc(S(=O)(=O)N4CCN(C)CC4)ccc3OCC)nc12", "Potency": "inactive"}
{"smiles": "CC(=O)c1ccc2ccc3ccccc3c2c1", "Potency": "inactive"}
{"smiles": "C/C=C/C(=O)OCC(C)C", "Potency": "inactive"}
{"smiles": "CC(C)(c1ccc(Oc2ccc3c(c2)C(=O)OC3=O)cc1)c1ccc(Oc2ccc3c(c2)C(=O)OC3=O)cc1", "Potency": "inactive"}
{"smiles": "OCCNCc1ccccc1", "Potency": "inactive"}
{"smiles": "Nc1ccc2cc(S(=O)(=O)O)cc(O)c2c1", "Potency": "inactive"}
{"smiles": "COc1cc(OC)cc(OC)c1", "Potency": "inactive"}
{"smiles": "CC(=O)C1C(=O)C=C(C)OC1=O", "note": "(stereo not given)", "Potency": "inactive"}
{"smiles": "O=C1CCCCCCCCCCOCCCCO1", "Potency": "inactive"}
{"smiles": "NC(=O)c1ccccc1[N+](=O)[O-]", "Potency": "inactive"}
{"smiles": "Cc1nc2ccc(Cl)cc2[nH]1", "Potency": "inactive"}
{"smiles": "Cc1c(N)cccc1Cl", "Potency": "inactive"}
{"smiles": "Cc1cc(C)c(C=O)c(C)c1", "Potency": "inactive"}
{"smiles": "OC1(c2ccccc2)CCNCC1", "Potency": "inactive"}
{"smiles": "COc1cc(-c2nc(NC(=O)c3cc4cc(C)cc(C)c4n3CC(=O)O)sc2CCC2CCCCC2)c(OC)cc1Cl", "Potency": "17.7 µM (active)"}
{"smiles": "Cc1ccccc1N1CCN(CCc2nnc3n2CCCC3)CC1", "Potency": "inactive"}
{"smiles": "OCCC(F)(F)C(F)(F)C(F)(F)C(F)(F)C(F)(F)C(F)(F)C(F)(F)C(F)(F)F", "Potency": "inactive"}
{"smiles": "CC1(C)[C@H]2CC[C@]1(C)C(=O)C2", "Potency": "inactive"}
{"smiles": "C[N+]1(C)[C@@H]2CC(OC(=O)[C@H](CO)c3ccccc3)C[C@H]1[C@@H]1O[C@@H]12", "note": "(stereo not given in full)", "Potency": "inactive"}
{"smiles": "Oc1cccc2cc3cccc(O)c3c(O)c12", "Potency": "inactive"}
